Test results from PubChem BioAssay (EPA / NIEHS).
Records with an inconclusive call do not appear. The source made the active and inactive calls. Rule for the calls, unless noted: active = hit-call score of the fitted dose curve at least 0.9, where 1 is the maximum; inactive = score below 0.9.

Assays:
[1] = molecular target: Oxysterols receptor LXR-beta (Homo sapiens) (UniProt P55055); assay: ATG_LXRb_TRANS: Attagene TRANS-FACTORIAL HepG2 Assay for human Liver X Receptor beta (LXRb) (AID 2282981; active = hit-call score of the fitted dose curve at least 0.9, where 1 is the maximum); details: HepG2 Attagene TRANS GAL4-LXRb reporter, mRNA
Sequence of Oxysterols receptor LXR-beta (Homo sapiens) (P55055 whole entry, looked up, the tested form may be a part): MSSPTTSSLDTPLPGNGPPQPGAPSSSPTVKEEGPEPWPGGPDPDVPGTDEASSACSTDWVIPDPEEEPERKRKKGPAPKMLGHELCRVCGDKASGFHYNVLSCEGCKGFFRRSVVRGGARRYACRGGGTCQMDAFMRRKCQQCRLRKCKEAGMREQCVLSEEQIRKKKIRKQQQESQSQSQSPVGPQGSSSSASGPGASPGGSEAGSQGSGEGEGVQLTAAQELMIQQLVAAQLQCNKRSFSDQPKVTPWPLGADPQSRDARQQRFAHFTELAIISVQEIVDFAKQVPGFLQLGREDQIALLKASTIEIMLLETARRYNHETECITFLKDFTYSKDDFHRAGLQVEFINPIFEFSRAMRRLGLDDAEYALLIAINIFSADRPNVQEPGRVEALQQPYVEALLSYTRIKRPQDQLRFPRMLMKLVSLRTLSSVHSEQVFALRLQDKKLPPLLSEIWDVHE
In short: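 Measures induction of a Gal4-driven reporter transcript in HepG2 cells expressing an exogenous LXRb-Gal4 fusion. Cells are exposed to compound for 24 h before RNA isolation and RT-PCR with capillary electrophoresis detection.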

[2] = ATG_M_32_TRANS: Attagene TRANS-FACTORIAL HepG2 Assay for M32 Transcription Factor (Internal Marker) (AID 2282984; active = hit-call score of the fitted dose curve at least 0.9, where 1 is the maximum;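 note: transcript level of a background control reporter unit measured by RT-PCR and capillary electrophoresis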); details: HepG2 Attagene TRANS M32 internal marker reporter
In short: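 After 24 h dosing of transfected HepG2 cells, total RNA was reverse-transcribed, reporter sequences PCR-amplified, 6-FAM labelled by primer extension and HpaI-digested before capillary electrophoresis. Signal increase over DMSO was fitted.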

[3] = molecular target: Transcriptional activator Myb (Homo sapiens) (UniProt P10242); assay: ATG_Myb_CIS: Attagene CIS-FACTORIAL HepG2 Assay for human Myeloblastosis (Myb) Proto-Oncogene Transcription Factor (AID 2282986); details: HepG2 Attagene CIS-FACTORIAL Myb reporter transcription; actives raise or lower the signal
Sequence of Transcriptional activator Myb (Homo sapiens) (P10242 whole entry, looked up): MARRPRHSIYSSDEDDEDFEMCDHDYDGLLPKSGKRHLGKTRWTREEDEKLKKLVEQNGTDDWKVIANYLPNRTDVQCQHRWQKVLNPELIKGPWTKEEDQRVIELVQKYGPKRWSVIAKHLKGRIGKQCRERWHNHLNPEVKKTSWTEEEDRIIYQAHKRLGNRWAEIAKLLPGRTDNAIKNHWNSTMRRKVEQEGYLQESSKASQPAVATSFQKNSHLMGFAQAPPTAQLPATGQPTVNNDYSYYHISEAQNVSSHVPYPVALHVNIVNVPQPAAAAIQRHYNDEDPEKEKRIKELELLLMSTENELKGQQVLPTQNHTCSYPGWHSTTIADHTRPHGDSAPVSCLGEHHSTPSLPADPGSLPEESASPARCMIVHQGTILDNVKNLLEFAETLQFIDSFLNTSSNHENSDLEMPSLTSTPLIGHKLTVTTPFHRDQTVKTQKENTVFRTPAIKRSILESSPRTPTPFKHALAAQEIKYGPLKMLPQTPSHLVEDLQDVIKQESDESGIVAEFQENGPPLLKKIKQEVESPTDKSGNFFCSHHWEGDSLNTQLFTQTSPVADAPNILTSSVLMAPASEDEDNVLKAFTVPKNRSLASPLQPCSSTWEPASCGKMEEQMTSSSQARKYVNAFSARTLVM
In short: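 Transiently transfected HepG2 cells, treated 24 h. Reporter mRNA quantified by RT-PCR/capillary electrophoresis; bidirectional fit relative to DMSO.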

[4] = molecular target: Nuclear respiratory factor 1 (Homo sapiens) (UniProt Q16656); assay: ATG_NRF1_CIS: Attagene CIS-FACTORIAL HepG2 Assay for human Nuclear Respiratory Factor 1 (NRF1) Orphan Gene (AID 2282987); details: HepG2 NRF1 cis-element reporter, Attagene multiplex; actives raise or lower the signal
Sequence of Nuclear respiratory factor 1 (Homo sapiens) (Q16656 whole entry, looked up, the tested form may be a part): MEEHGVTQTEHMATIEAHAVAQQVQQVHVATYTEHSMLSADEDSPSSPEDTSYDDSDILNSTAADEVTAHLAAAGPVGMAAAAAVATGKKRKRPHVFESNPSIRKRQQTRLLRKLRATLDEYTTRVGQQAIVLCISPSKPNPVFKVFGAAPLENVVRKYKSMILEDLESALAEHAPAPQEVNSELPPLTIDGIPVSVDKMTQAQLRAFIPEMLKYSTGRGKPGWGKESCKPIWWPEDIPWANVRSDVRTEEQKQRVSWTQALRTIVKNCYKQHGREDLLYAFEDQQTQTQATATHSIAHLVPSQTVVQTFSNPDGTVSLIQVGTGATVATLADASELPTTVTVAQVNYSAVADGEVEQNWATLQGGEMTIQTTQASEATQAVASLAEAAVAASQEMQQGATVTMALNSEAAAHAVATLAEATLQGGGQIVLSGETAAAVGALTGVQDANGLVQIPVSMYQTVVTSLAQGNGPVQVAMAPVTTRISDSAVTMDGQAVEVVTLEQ
In short: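 Cells (HepG2, transient MRTU transfection) are exposed to compound for 24 h, then RNA isolated and reporter mRNA amplified and fluorescently labelled. Fragments are separated by capillary electrophoresis; signal change is fitted bidirectionally relative to DMSO.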

[5] = ATG_NFI_CIS: Attagene CIS-FACTORIAL HepG2 Assay for human Nuclear Factor I (NFI) (AID 2282989); details: HepG2 cis-regulatory reporter, NFI response element transcription; actives raise or lower the signal
In short: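 Transfected HepG2 liver cells, exposed 24 h, supplied total RNA for oligo(dT) reverse transcription and reporter-specific PCR. Labelled, HpaI-cut fragments were sized by capillary electrophoresis; DMSO set the baseline for bidirectional fitting.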

[6] = molecular target: Myc proto-oncogene protein (Homo sapiens) (UniProt P01106); assay: ATG_Myc_CIS: Attagene CIS-FACTORIAL HepG2 Assay for human Myelocytomatosis (Myc) Proto-Oncogene Transcription Factor (AID 2282990); details: HepG2, Attagene cis-reporter transcription factor activity; actives raise or lower the signal
Sequence of Myc proto-oncogene protein (Homo sapiens) (P01106 whole entry, looked up): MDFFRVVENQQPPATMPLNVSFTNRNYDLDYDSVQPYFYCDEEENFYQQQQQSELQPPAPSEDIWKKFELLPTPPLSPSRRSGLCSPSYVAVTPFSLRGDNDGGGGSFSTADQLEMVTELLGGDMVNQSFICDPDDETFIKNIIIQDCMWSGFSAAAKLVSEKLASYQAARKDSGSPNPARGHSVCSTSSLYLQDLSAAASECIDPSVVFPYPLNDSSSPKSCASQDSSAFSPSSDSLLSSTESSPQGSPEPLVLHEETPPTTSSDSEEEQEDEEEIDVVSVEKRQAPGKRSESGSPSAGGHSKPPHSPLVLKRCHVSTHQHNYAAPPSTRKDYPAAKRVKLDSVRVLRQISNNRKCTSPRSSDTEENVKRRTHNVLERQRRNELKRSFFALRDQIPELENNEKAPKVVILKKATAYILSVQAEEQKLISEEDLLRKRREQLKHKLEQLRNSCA
In short: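 HepG2 cells transiently transfected with multiple cis-promoter-driven reporter transcription units, so endogenous TF activity is read. After 24 h compound exposure, reporter mRNA was quantified by RT-PCR, 6-FAM labelling, HpaI digestion and capillary electrophoresis; bidirectional fit versus DMSO.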

[7] = ATG_NRF2_ARE_CIS: Attagene CIS-FACTORIAL HepG2 Assay for human Nuclear Factor Erythroid 2 Related Factor 2 (NFR2) response to Antioxidant Response Elements (ARE) (AID 2282992); details: HepG2 Attagene ARE/NRF2 reporter, transcription factor activity; actives raise or lower the signal;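 for AC50: reporter mRNA level measured by RT-PCR and capillary electrophoresis fluorescence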
In short: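 Fluorescence intensity of reporter-specific cDNA fragments, separated by capillary electrophoresis, reflects mRNA induction in transfected HepG2 cells at 24 h. Activity is fitted bidirectionally, DMSO serving as baseline.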

[8] = molecular target: Cellular tumor antigen p53 (Homo sapiens) (UniProt P04637); assay: ATG_p53_CIS: Attagene CIS-FACTORIAL HepG2 Assay for human p53 Transcription Factor (AID 2282994); details: HepG2 p53 cis-element reporter, Attagene mRNA; actives raise or lower the signal
Sequence of Cellular tumor antigen p53 (Homo sapiens) (P04637 whole entry, looked up): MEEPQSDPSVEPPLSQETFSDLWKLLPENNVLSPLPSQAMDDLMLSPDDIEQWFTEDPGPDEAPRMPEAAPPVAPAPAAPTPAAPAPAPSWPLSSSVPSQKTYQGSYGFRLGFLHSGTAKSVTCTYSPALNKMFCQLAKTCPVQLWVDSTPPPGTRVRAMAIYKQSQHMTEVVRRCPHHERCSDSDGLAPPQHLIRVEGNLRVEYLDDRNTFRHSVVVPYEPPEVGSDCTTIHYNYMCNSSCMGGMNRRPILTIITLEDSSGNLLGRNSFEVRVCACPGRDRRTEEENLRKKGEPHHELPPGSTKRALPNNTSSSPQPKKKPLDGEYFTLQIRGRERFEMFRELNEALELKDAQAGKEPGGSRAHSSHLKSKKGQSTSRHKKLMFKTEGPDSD
In short: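 Transiently transfected HepG2 (multiple cis reporter transcription units); exposure 24 h; reporter RNA via RT-PCR, 6-FAM extension, 2 h HpaI digest at 37 C, CE detection; DMSO baseline.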

[9] = molecular target: Oxysterols receptor LXR-alpha (Homo sapiens) (UniProt Q13133); assay: ATG_LXRa_TRANS: Attagene TRANS-FACTORIAL HepG2 Assay for human Liver X Receptor alpha (LXRa) (AID 2282980; active = hit-call score of the fitted dose curve at least 0.9, where 1 is the maximum); details: HepG2 Attagene TRANS reporter, LXRa transactivation
Sequence of Oxysterols receptor LXR-alpha (Homo sapiens) (Q13133 whole entry, looked up, the tested form may be a part): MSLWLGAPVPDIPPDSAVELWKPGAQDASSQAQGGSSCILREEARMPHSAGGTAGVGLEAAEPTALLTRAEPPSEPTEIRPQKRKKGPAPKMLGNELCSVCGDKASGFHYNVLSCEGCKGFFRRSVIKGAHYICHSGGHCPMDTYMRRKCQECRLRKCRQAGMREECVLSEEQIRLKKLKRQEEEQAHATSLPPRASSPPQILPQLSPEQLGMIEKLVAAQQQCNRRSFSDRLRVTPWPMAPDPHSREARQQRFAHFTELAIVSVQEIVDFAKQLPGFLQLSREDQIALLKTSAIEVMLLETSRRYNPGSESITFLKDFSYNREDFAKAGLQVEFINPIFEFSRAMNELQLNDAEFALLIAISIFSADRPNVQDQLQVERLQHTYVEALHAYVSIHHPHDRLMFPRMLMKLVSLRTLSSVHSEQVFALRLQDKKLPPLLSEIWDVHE
In short: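 HepG2 cells were transiently transfected with multiplexed reporter units driven by chimeric LXRa–GAL4 fusion proteins, then dosed for 24 h. Reporter mRNA was quantified by RT-PCR, fluorescent labelling and capillary electrophoresis; gain of signal fitted against DMSO baseline.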

[10] = ATG_NF_kB_CIS: Attagene CIS-FACTORIAL HepG2 Assay for human Nuclear Factor Kappa B (NF-kB) (AID 2282991); details: HepG2 Attagene cis-factorial NF-kB reporter mRNA; actives raise or lower the signal
In short: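 Measures mRNA induction of an NF-kB-responsive cis-element reporter in HepG2 cells transfected with multiple reporter units, sampled 24 h post-dosing; quantified by fluorescence after RT-PCR and capillary electrophoresis, fitted for activation or inhibition against DMSO.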

[11] = ATG_Oct_MLP_CIS: Attagene CIS-FACTORIAL HepG2 Assay for human Octamer-Binding Transcription Factor (Oct) (AID 2282993); details: HepG2 Attagene cis-factorial Oct reporter, mRNA; actives raise or lower the signal
In short: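 Using HepG2 cells bearing transfected cis-reporter constructs, mRNA induction was read after 24 h by fluorescent RT-PCR and capillary electrophoresis, with DMSO defining baseline for gain- or loss-of-signal fits.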

[12] = BSK_3C_TissueFactor: BioMAP Diversity Plus: 3C Assay for Tissue Factor Biomarker Activity (AID 2282997); details: BioMAP 3C HUVEC, tissue factor biomarker readout; actives raise or lower the signal
In short: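 Readout: Tissue Factor ELISA. Cells: human primary umbilical vein endothelium. Time: 24 h after dosing. Analysis: bidirectional fit, DMSO baseline.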

[13] = BSK_3C_uPAR: BioMAP Diversity Plus: 3C Assay for Urokinase-type plasminogen activator receptor (uPAR) Biomarker Activity (AID 2282998); details: BioMAP 3C HUVEC, uPAR biomarker ELISA; actives raise or lower the signal
In short: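 In this endothelial cell-based assay, human umbilical vein primary cells were treated with chemicals and harvested at 24 h. uPAR was quantified using ELISA, with gains or losses fitted relative to DMSO controls.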

[14] = BSK_3C_VCAM1: BioMAP Diversity Plus: 3C Assay for Vascular cell adhesion molecule 1 (VCAM1) Biomarker Activity (AID 2282999); details: BioMAP 3C HUVEC, VCAM1 ELISA, cytokine-stimulated; actives raise or lower the signal
In short: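 Vascular primary endothelium (human umbilical vein) was exposed to chemicals and assayed 24 h later. VCAM-1 levels came from ELISA, with DMSO serving as baseline for bidirectional fitting.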

[15] = ATG_M_06_TRANS: Attagene TRANS-FACTORIAL HepG2 Assay for M06 Transcription Factor (Internal Marker) (AID 2282983; active = hit-call score of the fitted dose curve at least 0.9, where 1 is the maximum); details: HepG2 Attagene TRANS M06 internal marker reporter
In short: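 In this multiplexed HepG2 system, compounds are incubated 24 h with cells carrying GAL4-UAS reporter units. Reporter RNA is amplified and resolved by capillary electrophoresis, and induction is scored against DMSO.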

[16] = molecular target: Nuclear receptor subfamily 4 group A member 2 (Homo sapiens) (UniProt P43354); assay: ATG_NURR1_TRANS: Attagene TRANS-FACTORIAL HepG2 Assay for human Nuclear Receptor Related Protein 1 (NURR1) (AID 2282985; active = hit-call score of the fitted dose curve at least 0.9, where 1 is the maximum); details: HepG2 Attagene TRANS reporter, mRNA readout
Sequence of Nuclear receptor subfamily 4 group A member 2 (Homo sapiens) (P43354 whole entry, looked up, the tested form may be a part): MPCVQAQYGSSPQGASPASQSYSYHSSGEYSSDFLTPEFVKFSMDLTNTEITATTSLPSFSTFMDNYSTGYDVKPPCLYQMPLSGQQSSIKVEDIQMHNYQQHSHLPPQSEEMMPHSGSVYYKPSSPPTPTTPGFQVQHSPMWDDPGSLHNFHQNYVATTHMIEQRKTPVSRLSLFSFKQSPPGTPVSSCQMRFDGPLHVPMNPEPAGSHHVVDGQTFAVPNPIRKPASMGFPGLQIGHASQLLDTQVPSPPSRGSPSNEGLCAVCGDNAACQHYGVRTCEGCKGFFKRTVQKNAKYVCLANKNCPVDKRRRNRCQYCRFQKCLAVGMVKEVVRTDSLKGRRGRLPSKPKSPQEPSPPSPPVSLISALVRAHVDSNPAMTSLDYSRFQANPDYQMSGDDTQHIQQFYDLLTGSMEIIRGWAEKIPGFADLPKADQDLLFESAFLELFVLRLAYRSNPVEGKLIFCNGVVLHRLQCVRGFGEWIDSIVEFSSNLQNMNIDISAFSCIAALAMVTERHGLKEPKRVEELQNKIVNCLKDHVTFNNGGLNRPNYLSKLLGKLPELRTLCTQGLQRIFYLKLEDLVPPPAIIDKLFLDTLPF
In short: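 Chimeric NR-Gal4 fusion activity measured in HepG2 after 24 h treatment. Reporter transcripts detected by RT-PCR and capillary electrophoresis fluorescence; positive-direction curve fitting against DMSO.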

[17] = molecular target: Hepatocyte nuclear factor 4-alpha (Homo sapiens) (UniProt P41235); assay: ATG_HNF4a_TRANS: Attagene TRANS-FACTORIAL HepG2 Assay for human Hepatocyte Nuclear Factor 4 alpha (HNF4a) (AID 2282982; active = hit-call score of the fitted dose curve at least 0.9, where 1 is the maximum); details: HepG2 HNF4a transactivation reporter, mRNA readout
Sequence of Hepatocyte nuclear factor 4-alpha (Homo sapiens) (P41235 whole entry, looked up, the tested form may be a part): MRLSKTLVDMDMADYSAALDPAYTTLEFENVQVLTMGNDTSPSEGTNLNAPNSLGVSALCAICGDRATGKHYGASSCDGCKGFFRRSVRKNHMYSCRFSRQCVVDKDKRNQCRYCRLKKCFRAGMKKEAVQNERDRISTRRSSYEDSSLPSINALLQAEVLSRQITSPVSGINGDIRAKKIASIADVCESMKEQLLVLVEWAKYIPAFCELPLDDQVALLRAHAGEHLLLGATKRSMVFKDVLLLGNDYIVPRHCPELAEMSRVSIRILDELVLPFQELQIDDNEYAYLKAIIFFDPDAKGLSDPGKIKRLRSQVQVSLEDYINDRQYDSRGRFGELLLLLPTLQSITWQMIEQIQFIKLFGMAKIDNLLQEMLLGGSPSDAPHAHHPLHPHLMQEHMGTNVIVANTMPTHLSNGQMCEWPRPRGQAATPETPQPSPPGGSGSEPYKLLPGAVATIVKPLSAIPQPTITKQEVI
In short: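 In this trans-factorial format, a chimeric HNF4a-GAL4 fusion drives a GAL4-UAS reporter in transfected HepG2 liver cells. After 24 h treatment, reporter mRNA induction is measured by RT-PCR with capillary electrophoresis, relative to DMSO.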

Compound	outcome [1]	outcome [2]	outcome [3]	outcome [4]	outcome [5]	outcome [6]	AC50 [7]	outcome [8]	outcome [9]	outcome [10]	outcome [7]	outcome [11]	outcome [12]	outcome [13]	outcome [14]	outcome [15]	outcome [16]	outcome [17]
CCCCCCOc1ccc(O)cc1	inactive	inactive	inactive	inactive	inactive	inactive	18.7 µM (active)	inactive	–	–	–	–	–	–	–	–	–	–
CC(C)CCCC(C)(C)O	–	inactive	inactive	inactive	inactive	inactive	–	inactive	inactive	inactive	inactive	inactive	inactive	inactive	inactive	–	–	–
CC(=O)c1cccnc1	inactive	inactive	inactive	inactive	inactive	inactive	–	inactive	–	inactive	inactive	inactive	–	–	–	–	–	–
CC1=CC[C@@H]2C[C@H]1C2(C)C	inactive	–	inactive	inactive	–	inactive	–	–	–	inactive	inactive	inactive	–	–	–	inactive	inactive	–
CC(CO)c1ccccc1 (stereo not drawn)	inactive	inactive	inactive	inactive	inactive	inactive	–	inactive	–	inactive	inactive	inactive	–	–	–	–	–	–
c1ccc2scnc2c1	inactive	–	inactive	inactive	inactive	inactive	42.1 µM (active)	inactive	–	inactive	–	inactive	–	–	–	inactive	–	–
CN(C)C(=O)Nc1ccccc1	inactive	–	inactive	inactive	–	inactive	–	–	–	–	inactive	inactive	–	–	–	–	inactive	inactive
CC(C)Cc1ccccc1	–	inactive	inactive	inactive	inactive	inactive	–	inactive	–	inactive	inactive	inactive	–	–	–	inactive	–	inactive
CCCCN(CCCC)CCCCCCN(CCCC)CCCC	inactive	inactive	inactive	inactive	inactive	inactive	–	inactive	–	–	inactive	–	–	–	–	–	–	–
c1ccc(Cc2ccccc2)cc1	inactive	inactive	inactive	–	inactive	inactive	–	inactive	–	–	inactive	inactive	–	–	–	inactive	inactive	inactive
CC(C)COC(=O)c1ccccc1	inactive	–	inactive	inactive	inactive	inactive	–	inactive	–	–	inactive	–	–	–	–	inactive	–	inactive
COC(=O)c1cccc(C(=O)OC)c1	–	inactive	inactive	inactive	inactive	inactive	24.7 µM (active)	inactive	inactive	–	–	inactive	–	–	–	–	–	–
CC1(C)CC(N)CC(C)(CN)C1 (stereo not drawn)	inactive	inactive	–	inactive	inactive	inactive	–	inactive	–	inactive	inactive	inactive	–	–	–	inactive	inactive	inactive
